Compound activity from PubChem.
TTR transcr act: activators of transthyretin transcription | SH-SY5Y TTR promoter Gaussia luciferase, luminescence; 100% = recombinant luciferase protein wells | activation, % at 16.7 µM | actives 1.3% (n = 92,000) | AID 1117267;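 active = activation above the mean of all tested compounds plus 3 SD, cut at about 9.5% in these data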;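 also: cells exposed to compounds for one day before reading; 0% = median of all test compound wells on the plate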
TTR inh HuH7: counter-screen for TTR activators: TTR transcription inhibitors in HuH7 cells; shares compounds with TTR transcr act; HuH7 TTR promoter-Gaussia luciferase reporter, luminescence; inhibition, % at 16.7 µM; actives 4% (n = 1,100); AID 1117279;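 active = average inhibition above the solvent-only control wells' mean plus 3 SD, cut at about 15% in these data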;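 also: 0% = cells with DMSO only and 100% = cells with inhibitor control FD; inhibitors lower well luminescence so higher value means more inhibition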
TTR act confirm: confirmation of human transthyretin transcription activators. SHSY5Y TTR promoter Gaussia luciferase, luminescence; 100% = purified Lucia enzyme wells, no cells. 1,100 tested, under 10 active. activation, % at 16.7 µM. AID 1117280. shares compounds with TTR transcr act;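 active = mean activation above a set limit taken from the earlier primary screen, cut at about 11% in these data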;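 also: 0% = DMSO-treated cells and 100% = recombinant Lucia luciferase without cells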
* hit, by the source's call. The full list was thinned out, with hits kept by preference.

SMILES	TTR transcr act	others
CC(C)=CCC[C@H](C)CC1Cc2[nH]c(=S)[nH]c(=O)c2C(c2ccc(Cl)cc2)O1 (some centres undefined)	-1.4
CN(C)c1ccc(C(C(=O)NC2CCCC2)N(C(=O)c2ccco2)C2CC2)cc1 (centres undefined)	-0.6
Cc1cc(C)n(CC(O)COc2ccccc2Br)n1 (centres undefined)	2.6
COC(=O)c1cccc(Cn2ccc3ccc(-c4ccc5ccn(C(=O)c6cccc(OC)c6)c5c4)cc32)c1	-1.6
Cc1ccc(-c2cc(-c3ccccc3)nc(NN)n2)cc1	3.2
COP(=O)(CC(=O)OC(C)(C)C)C(CC(C)C)NC(=O)OCc1ccccc1 (centres undefined)	0.3
C[C@@H]1CN([C@H](C)CO)C(=O)CCCn2nncc2CO[C@H]1CN(C)C(=O)c1ccccc1	2.2
COC(=O)c1ccccc1SC(CC(=O)c1ccccc1)c1ccc(F)cc1 (centres undefined)	-1.9
C[C@@H]1CN([C@@H](C)CO)C(=O)c2cccc(NS(C)(=O)=O)c2O[C@H]1CN(C)Cc1ccc(C(=O)O)cc1	5.0
O=[n+]1c2c(n([O-])c3c1CCCC3)CCCC2	-0.2
Cc1ccc(N(CC(=O)NCc2ccc(F)cc2)C(=O)c2csnn2)cc1C	11.1*	TTR inh HuH7=-16.5;TTR act confirm=-0.5
Cc1ccc(NC(=O)CSc2nnc(CN3CCOCC3)n2-c2ccccc2)cc1	-0.7
CC(=O)Nc1sc2c(c1-c1nc3ccccc3s1)CCCN(C(C)C)C2	0.6
COc1cc(NC(=S)N(C)CCC#N)c(OC)cc1Cl	11.2*	TTR inh HuH7=-5.9;TTR act confirm=-0.6
CN(C)c1ccc(NC(=O)CSc2nnc(-c3cnccn3)n2C)cc1	0.2
Cc1ccc(-c2cc(C#N)c3n(c2=O)CCC3)cc1	-1.2
COC(=O)c1cc(OC)c(OC)cc1NC(=S)Nc1cc(Cl)ccc1OC	9.0
Cc1ccccc1NCC(=O)N/N=C/c1ccc[nH]1	16.1*	TTR inh HuH7=-5.7;TTR act confirm=0.3
C[C@H]1[C@@H](NC(=O)C(c2ccccc2)c2ccccc2)CC[C@@]23CCCN2C(=O)CCC[C@@H]13	-0.2
Cc1sc2ncnc(Nc3ccccc3)c2c1C	15.1*	TTR inh HuH7=-8.1;TTR act confirm=0.5
CC(c1cccnc1)N(C(=O)Nc1ccccc1)C1CCCCC1 (centres undefined)	1.3
CC1CN(C(=O)c2ccccc2OCc2ccc(Cl)cc2Cl)CC(C)O1 (centres undefined)	-2.7
COCC(C)NC(=O)CSc1nc2cc(S(=O)(=O)N3CCCCC3)ccc2o1 (centres undefined)	0.0
O=C(C[C@H]1C/C=C\CC[C@@H](Cc2ccc(F)cc2)C(=O)O[C@@H](c2ccccc2)CNC1=O)N[C@@H](CO)Cc1ccccc1	8.3
Cn1c(=O)c2c(nc(NCc3ccc4c(c3)OCO4)n2Cc2ccc(F)cc2)n(C)c1=O	-3.4
SMILES	TTR transcr act	others
C[C@@H]1CN([C@@H](C)CO)C(=O)CCCn2nncc2CO[C@@H]1CN(C)C(=O)c1ccc(N2CCN(C)CC2)cc1	-0.6
C[N+](C)(C)CCCNC(=O)c1ccc(/C=N/O)nc1	20.1*	TTR inh HuH7=-7.3;TTR act confirm=1.5
CCCC1CCC2(CC1)CCC2OC(=S)Nc1ccccc1Br (centres undefined)	0.8
Cc1ccc(S(=O)(=O)n2ccc(-c3cccc(OCc4c(F)cccc4Cl)c3)n2)cc1	-0.1
CC(C)(C)S(=O)N1Cc2cc(=O)n(Cc3ccccc3)cc2[C@H]1CCO (some centres undefined)	11.0*	TTR inh HuH7=-9.4;TTR act confirm=1.0
O=C(NCc1ccccc1)OCCN1C(=O)CCC12CCCCC2	0.5
O=c1c([N+](=O)[O-])c(Cl)c2ccccc2n1Cc1ccccc1	-1.6
COc1ccc2c(c1)NC(=O)[C@@]2(CCN1C(=O)c2ccccc2C1=O)c1[nH]c2ccccc2c1CCN1C(=O)c2ccccc2C1=O	-1.8
COc1ccc(-c2c3c(cc4ncn(Cc5ccccc5)c24)COC3=O)cc1	2.6
CCCC/C=C1/[C@@H](C(C)C)N(Cc2ccc3c(c2)OCO3)C2=N[C@H](c3ccccc3)CC(=O)N21	3.5
CC1(c2ccccc2)NC(=O)N(CC(=O)Nc2ccc3c(c2)OCO3)C1=O (centres undefined)	-1.0
Nc1cc(C(=O)N2CCN(c3cccc(Cl)c3)CC2)ccc1N1CC2CC(C1)c1cccc(=O)n1C2 (centres undefined)	-2.0
O=C(Cc1ccccc1)NCC(=O)OCC(=O)c1ccc(Cl)c([N+](=O)[O-])c1	46.3*	TTR inh HuH7=-1.5;TTR act confirm=-0.5
CCOC(=O)c1c(-c2ccccc2)csc1NC(=O)C(C)NCCCN1CCOCC1 (centres undefined)	13.5*	TTR inh HuH7=-27.1;TTR act confirm=0.1
CCC(=O)Nc1nnc(-c2ccco2)o1	0.9
CC(C)NC(=O)OC[C@@H]1CSCCS(=O)(=O)N1	0.9
COc1ccc(CC(=O)NNC(=O)CCc2ccccc2)cc1	0.1
COC(=O)C1=C(C)N(C)C(=S)NC1c1c(OC)ccc2ccccc12 (centres undefined)	-1.1
CCOC(=O)[C@@]12CCCC=C1N(CCc1ccc(Cl)cc1)C(=O)[C@H]2CC(=O)NCc1ccccc1	-0.5
COc1ccc(C(=O)C2CCCN(C(=O)c3cccc(N(C)C)c3)C2)cc1OC (centres undefined)	11.7*	TTR inh HuH7=-11.9;TTR act confirm=0.3
O=C1CCC[C@H]2C[C@H](NCc3ccc(Cl)cc3)CC[C@]23CCCN13	-0.4
O=C(Nc1cccc(Cl)c1)OCCN1CCCC12CCC(c1ccccc1)CC2 (centres undefined)	-1.2
CCOc1cc(C(=O)NCCCNC(=O)c2cc(OCC)c(OCC)c(OCC)c2)cc(OCC)c1OCC	11.9*	TTR inh HuH7=-28.6;TTR act confirm=-0.4
C[C@H]1CN([C@@H](C)CO)S(=O)(=O)c2ccc(Br)cc2O[C@H]1CN(C)Cc1ccccc1	1.2
CCCN(CCC)CCCNC(=O)C1c2cc(OC)c(OC)cc2C(=O)N(C)C1c1cccnc1 (centres undefined)	0.5
SMILES	TTR transcr act	others
Cc1cccc(C(=O)N2CCN(Cc3nc4sc5c(c4c(=O)[nH]3)CCCC5)CC2)c1	4.8
O=C(CO/N=C/c1c(Cl)cccc1Cl)NNC(=O)c1cccc(Cl)c1	1.5
CN(N=Nc1cccc([N+](=O)[O-])c1)c1cccc([N+](=O)[O-])c1	20.4*	TTR inh HuH7=-7.9;TTR act confirm=-0.7
CC(COc1ccc(C#N)cc1)CN1CCC(C(O)(c2ccccc2)c2ccccc2)CC1 (centres undefined)	-0.8
O=C(Nc1cc(S(=O)(=O)N2CCOCC2)ccc1N1CCCC1)c1cc2c(s1)CCCC2	0.3
O=C(Nc1ccc(F)cc1)C1CCN(C(=O)NCc2ccccc2)CC1	2.0
CCN1C(=NCCc2ccc([N+](=O)[O-])cc2)N[C@@H](c2ccccc2)[C@H](C(=O)OC)[C@H]1C	2.9
CCOC(CCNC(=O)c1cn(-c2cccc(C)n2)cn1)OCC	0.6
CCOC(=O)[C@H]1[C@H]2COc3ccccc3[C@@H]2N2C(=O)c3ccc(Cl)cc3NC(=O)[C@@]12C	-0.5
C[C@H](CO)N1C[C@H](C)[C@H](CN(C)C(=O)c2ccncc2)OCc2cnnn2CCCC1=O	17.7*	TTR inh HuH7=-8.1;TTR act confirm=0.3
Clc1cccc(Cl)c1C1Nc2cccc3cccc(c23)N1	-1.5
Cc1ccc(S(=O)(=O)NC(=O)Nc2nnc(C3CC3)s2)cc1	-0.7
COc1cccc(NC(=O)CN2C(=O)NC(CCc3ccccc3)C2=O)c1 (centres undefined)	0.7
NC(=O)C(NC(=O)OCc1ccccc1)c1ccccc1 (centres undefined)	-2.1
CC[C@@H]1/C(=C/c2ccccc2)N2C(=O)C[C@@H](c3ccccc3)N=C2N1Cc1ccc(OC)cc1OC	0.8
O=C(NNc1nc2ccccc2o1)c1ccccc1	-1.1
COc1cc(CNc2cccc3c2S(=O)(=O)N([C@H](C)c2ccccc2)C[C@@H](COCc2ccccc2)O3)cc(OC)c1OC	0.0
COc1ccc(CNc2ncnc3cc(Cl)ccc23)cc1	-1.6
O=[N+]([O-])c1ccc2nc(COCc3nc4ccccc4[nH]3)[nH]c2c1	7.7
COC(=O)C[C@@H]1C=C[C@H](NC(=O)Nc2cc(F)ccc2F)[C@@H](CO)O1	0.8
O=C(O)CSCC(=O)Nc1cccc2ccccc12	10.0*	TTR inh HuH7=-5.9;TTR act confirm=-0.5
